# Bioassay records as filed in PubChem BioAssay.
# Hits are enriched below; roughly 21% of the tested compounds scored in any of these assays.
# Shiga toxin inh: blocks Shiga toxin action in Vero cells; inhibition, % at 38.7 µM; 290,000 compounds, 9.2% hits; Vero cells, Shiga toxin protein synthesis inhibition reporter; in the data active = inhibition mostly above about 28%, no sharp cut-off; inactive = mostly below about 43%; note: 0% is about no effect
# NS1 inh: inhibitors of influenza NS1 protein function; Potency, µM (doses to about 46.1 µM), for the others: at the highest dose activity, positive = more growth; 270,000 compounds, 0.4% hits; calls by dose curve; note: potency is the fitted concentration of half-maximal effect; actives are rising curves; nearly all actives have a fitted effect of over 50% in size
#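 OD600 was taken as the measure of yeast growth restored by compound in an NS1-expressing S. cerevisiae strain. Cells had been washed out of glucose medium and diluted 1:100 into galactose -URA medium, pH 6.0.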
# Cycloheximide cs: counter-screen for Shiga toxin inhibitors: cycloheximide protein synthesis inhibition | cell reporter, cycloheximide protein synthesis inhibition counterscreen | max response, % | 300,000 compounds, 12% hits; in the data active = max response mostly above about 13%, no sharp cut-off; inactive = mostly below about 14%; note: read at 38.3 µM for the half of the compounds with a filed dose; 0% is about no effect
# SARS PLP yeast: inhibitors of SARS-CoV papain-like protease in yeast; S. cerevisiae expressing SARS-CoV PLpro, growth rescue; Potency, µM (top dose mostly 32.9 µM), without a hit: at the highest dose activity, positive = growth rescue, hits mostly activators; 330,000 compounds, 0.19% hits; calls by dose curve; note: potency is the fitted concentration of half-maximal effect; 0% is about no effect; nearly all actives have a fitted effect of over 55% in size
# Pf growth 48h: P. falciparum growth inhibition at 48 hours (one generation); 310,000 compounds, 5.9% hits; P. falciparum luciferase growth in erythrocytes, 48 h; Potency, µM (highest dose often 28.7 µM), inactives show at the top dose activity change, negative = inhibition, hits mostly inhibitors; note: potency is the fitted concentration of half-maximal effect; % is set by controls: 0 for no effect and ±100 for the full control effect
#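 Luciferase-expressing P. falciparum in infected erythrocytes (2% hematocrit, 0.1% parasitemia final) in RPMI 1640/0.5% Albumax were exposed to compound for 48 hours at 37 C, 5% CO2; growth read as luminescence.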
# Pf growth 96h: inhibits malaria parasite growth, 96 h | P. falciparum luciferase reporter growth, 96 h | Potency, µM (doses to about 28.7 µM), for inactives: at the highest dose activity change, negative = inhibition, most hits filed as inhibitors | 320,000 compounds, 6.9% hits | AID 504834; note: potency is the fitted concentration of half-maximal effect; % is set by controls: 0 for no effect and ±100 for the full control effect
#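 Cell-based qHTS: luciferase-tagged P. falciparum in erythrocytes (2% hematocrit, 0.05% parasitemia final) incubated with compounds for 96 hours, 37 C, 5% CO2; luciferase detection reagent then added and luminescence measured.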
# The depositor's hits bear a star; i = inactive; u = inconclusive; x = no result given; + = active, no number; [ ] = remark or other dose. Unless noted, calls come from the whole dose curve; as a rule, active = well fitted inhibition curve with a large enough effect; inconclusive = small, poorly fitted or top-dose-only effect, or another doubt; inactive = no such curve, though single readings can be large or run the other way.
SMILES,Shiga toxin inh,NS1 inh,Cycloheximide cs,SARS PLP yeast,Pf growth 48h,Pf growth 96h
COC(=O)c1cccc(C(=O)Nc2ccc(C)cc2Br)n1,65*,-75%,38*,-2%,57%,178%
O=C(c1ccco1)N1CCN(c2nc3ccsc3c(=O)s2)CC1,49*,-8%,31*,-2%,2%,-20%
O=[N+]([O-])c1nn(-c2ccc3c(c2)OCCO3)n(O)c1=NCc1ccccc1Cl,90*,-5%,46*,4%,66%,i
CCN(CC)C(=O)c1[nH]cnc1C(=O)Nc1cccc(Cl)c1,x,x,x,-4%,10%,u
O=C(CSc1ccc2nnc(-c3ccc(F)cc3)n2n1)N1CCCc2ccccc21,-12,-1%,-4,-10%,u,0%
COc1ccc(S(=O)(=O)N2CCCCCC2)cc1NC(=O)CCCOc1ccccc1,x,x,x,-4%,9.3µM*,u
COCCCNC(=O)CN(c1cc(Cl)ccc1OC)S(C)(=O)=O,28,5%,-4,0%,7%,2%
O=C(Nc1cccc([N+](=O)[O-])c1)c1cccc(C(=O)Nc2cccc([N+](=O)[O-])c2)c1,-3,6%,-5,2%,2.9µM*,u
O=C(NCCc1ccccc1)C(=O)NCC1CCNCC1,29,x,-3,1%,10%,-24%
O=C(c1ccc(-c2cc(Cl)ccc2Cl)o1)N1CCOCC1,38,-32%,16*,0%,52%,u
COCCCN1CC(=O)N2Cc3[nH]c4ccccc4c3C[C@H]2C1=O,-11,7%,-3,0%,4%,7%
CCOCCn1ccc2c(OCC(=O)Nc3cc(OC)ccc3OC)cccc2c1=O,x,x,x,-4%,u,u
Cc1c(/C=C/C(=O)c2cccs2)cnn1C,96*,0%,33*,-39%,151%,14%
COc1ccc(C2CCCN2CC(O)COc2ccccc2C(C)C)cc1 (stereo not drawn),-6,-3%,-1,-1%,12µM*,13µM*
CS(=O)(=O)C1=NSC2=NC(=O)/C(=C\c3ccc(OS(=O)(=O)c4ccccc4)cc3)C(=N)N21,34*,19%,16*,-5%,14%,u
O=C(Nc1nccs1)c1ccc(NC(=O)C2CC=CCC2C(=O)O)cc1 (stereo not drawn),23,5%,14,1%,68%,2%
Cc1ccc(OCC(=O)N/N=C\c2ccncc2)c(C)c1,-12,7%,-4,-4%,1%,26%
Cc1ccc(-c2cn(CCC(=O)O)c(-c3ccc(Cl)nc3)n2)cc1,x,x,x,-5%,31%,52%
Cc1cc(-n2c(C)cc(C(=O)CSc3nnnn3-c3ccc(Cl)cc3)c2C)no1,-1,-6%,-1,-18%,12µM*,12µM*
CC(C(=O)N(C)C1CCS(=O)(=O)C1)N1C(=O)/C(=C/c2ccc(F)cc2)SC1=S (stereo not drawn),6,4%,7,-3%,13µM*,12µM*
CC(C(=O)N1CCc2ccccc21)n1cnc2c1c(=O)n(C)c(=O)n2C (stereo not drawn),x,x,x,3%,-10%,-14%
CCOC(=O)c1sc(NN=C(C(=O)OC)C(=O)OC)c(C(=O)OCC)c1C,32*,-2%,7,-6%,u,u
O=C(N/N=C/C=C/c1ccc(Br)cc1)C(O)c1ccccc1 (stereo not drawn),0,3%,-4,9%,-1%,23%
O=C1CNC(c2ccccc2Cl)c2cc(Br)ccc2N1 (stereo not drawn),-32,6%,-4,4%,-16%,4.7µM*
CCOc1ccccc1NC(=O)COC(=O)C(CC)c1ccccc1 (stereo not drawn),1,-6%,0,-6%,0%,3%
SMILES,Shiga toxin inh,NS1 inh,Cycloheximide cs,SARS PLP yeast,Pf growth 48h,Pf growth 96h
COC(=O)c1ccc(N2CCN(C)CC2)c(NC(=O)c2cccnc2)c1,40,x,19,-4%,18%,u
O=C(COC(=O)Cc1ccc(Cl)cc1)Nc1ccc(OC(F)F)cc1,-9,-7%,1,-2%,-4%,27%
CC(/C=N/NC(=O)Cn1cnc2c1c(=O)n(C)c(=O)n2C)=C\c1ccccc1,13,-3%,-5,13%,9%,-22%
COc1ccc(/C=C/C(=O)NNc2c(F)c(F)cc(F)c2F)cc1OC,16,-5%,-2,-10%,u,u
CC(C)(O)c1cn(-c2nonc2N)nn1,-14,1%,-2,4%,10%,12%
Fc1ccc(NCc2nnc(SCc3ccccc3)o2)cc1,15,-6%,12,-2%,13%,u
C#CCSC1=C(C#N)C(c2cccs2)C(C(=O)OCC)=C(C)N1 (stereo not drawn),35,4%,24*,-8%,10µM*,3%
CCOc1ccc(CNC(=O)C2Cc3cc(S(=O)(=O)N4CCCC4)ccc3N2C(C)=O)cc1 (stereo not drawn),2,6%,-4,-1%,-8%,u
CN(Cc1ccccc1)C(=O)c1ccc(NC(=O)Cc2cccc(NC(=O)C3CCCN(C(=O)C4CCC4)C3)c2)cc1 (stereo not drawn),x,x,x,5%,9.3µM*,u
COc1ccc(CN(C)Cc2c(O)ccc3ccccc23)cc1,3,-4%,9,-1%,u,26%
Cc1cc(=O)n2nc(N3CCCC(C(=O)Nc4ccc(C)c(C)c4)C3)sc2n1 (stereo not drawn),-2,8%,-2,-9%,23%,u
O=C1CCCN1CC(=O)N1CCCC(Nc2cccc(F)c2)C1 (stereo not drawn),5,2%,4,u,0%,22%
COc1ccc(NC(=O)C(=O)NNC(=O)c2cccs2)cc1,10,-7%,15*,-30%,23%,3.7µM*
CCN(Cc1ccccc1)C(=O)Cn1cc(S(=O)(=O)NC)c(S(=O)(=O)NC)c1,-9,5%,-3,0%,22%,7%
COc1ccc(C(=O)NNC(=O)Cc2coc3cc(OC)ccc23)cc1,x,x,x,1%,x,x
Cc1cc(C(=O)Nc2ccc(Cl)cc2)c(C)n1-c1ccccc1,7,-3%,6,-5%,u,-51%
COc1ccc(CCN(Cc2ccccn2)C(=S)Nc2cccc(C)c2)cc1OC,-5,x,-1,-1%,12µM*,-24%
Cc1ccc(S(=O)(=O)N2CCN(C3CCN(Cc4ccccc4)CC3)CC2)cc1,-19,-3%,-4,3%,6%,-8%[5.75 µM]
COc1ccc(-c2[nH]ncc2CNCCc2ncccc2C)cc1F,-1,5%,6,0%,29%,u
COc1ccc(N(C(=O)c2ccco2)C(C(=O)NC2CCCC2)c2ccc(N(C)C)cc2)cc1 (stereo not drawn),-16,-8%,1,-2%,x,x
CCOc1cc(/C=C2\C(=O)N(CCc3ccc(OC)c(OC)c3)C(C)=C2C(=O)OC)ccc1O,-3,22%,2,3%,12µM*,u
O=C1/C(=C/c2ccc(Br)cc2)Oc2cc(O)ccc21,61*,-57%,29*,-10%,40%,13%
O=C(c1cc([N+](=O)[O-])ccc1N1CCN(S(=O)(=O)c2ccc(Cl)c(Cl)c2)CC1)N1CCOCC1,-14,0%,1,-7%,u,u
